# Laboratory results taken from PMC7819943, “Rice protein-binding microarrays: a tool to detect cis-acting elements near promoter regions in rice”.
# The full ranking holds about 39,000 sequences; the median of “fluorescence intensity (a.u.)” is about 4,300, and the highest 2% start at about 39,000. The sample holds the highest values, similar sequences and a random draw of the others, so the mix is not that of the screen.
# Biological target: T1, OsSMF1 (Oryza sativa, UniProt Q6ZLB0 1-436)
# T1 sequence: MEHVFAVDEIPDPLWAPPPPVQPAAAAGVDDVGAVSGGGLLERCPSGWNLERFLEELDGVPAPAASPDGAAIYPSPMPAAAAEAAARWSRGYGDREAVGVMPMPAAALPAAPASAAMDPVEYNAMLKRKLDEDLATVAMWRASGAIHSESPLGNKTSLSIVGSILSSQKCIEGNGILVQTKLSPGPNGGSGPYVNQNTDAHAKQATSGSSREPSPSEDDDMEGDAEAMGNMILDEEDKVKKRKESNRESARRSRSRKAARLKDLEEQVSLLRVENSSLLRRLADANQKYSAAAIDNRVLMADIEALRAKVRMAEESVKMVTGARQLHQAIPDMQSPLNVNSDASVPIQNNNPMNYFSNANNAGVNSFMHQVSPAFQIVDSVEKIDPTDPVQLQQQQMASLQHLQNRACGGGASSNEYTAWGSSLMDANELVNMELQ
# Experiment: protein-binding microarray (RPBM); PBS, 2% BSA, 51.3 ng/ul salmon testes DNA, 50 uM zinc acetate, 200 nM TF, 25 C, 1 h; high values mean tight binding
# Conditions: protein: recombinant; tags: N-terminal polyhistidine and DsRed monomer fusion (pET32a); chain copies: 2; label: CyDye5-dUTP incorporated in the synthesized complementary strand; 3' TTTTT single-stranded linker to array surface; dsDNA, one strand shown
# Method in brief: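 In PBS with 2% BSA, salmon testes DNA and 50 µM zinc acetate, 200 nM protein was incubated on a custom Agilent array at 25 °C for 1 h and then washed off. The array had been made double-stranded by primer extension with Cy5-dUTP and blocked with 2% BSA. The proteins were transcription factors fused N-terminally to polyhistidine and DsRed, expressed in E. coli BL21-CodonPlus and purified on Ni–NTA. The binding signal is per-feature fluorescence intensity (arbitrary units) from an Axon 4000B scanner.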
row,Sequence,binding signal
1,GTGTGAAAAGATGCTGGCCCAATTAATTTGCGCGCGTCATCGGAGTCACCTAGTGCAG,48700 fluorescence intensity (a.u.)
2,ACGATCGGTGACGACGAGCGACGACGCGGCATGAAGACGCCGGAGTCACCTAGTGCAG,3300 fluorescence intensity (a.u.)
3,CCCTAGCCCTCGCCCTGGTCCGTCCGGCGTGGCGCGCGCTCGGAGTCACCTAGTGCAG,5150 fluorescence intensity (a.u.)
4,GCCTGTGGCCCACGCCGTCAGTGGGAGTGGCGGTGTCGGGCGGAGTCACCTAGTGCAG,3960 fluorescence intensity (a.u.)
5,TCGGATCGAATTGCCACGTAAGCGCCACGTCGATGCCACACGGAGTCACCTAGTGCAG,33000 fluorescence intensity (a.u.)
6,CTCTCGAAGCTGCCCTAGCCTCTCCGCTGCTCCGATCCACCGGAGTCACCTAGTGCAG,24500 fluorescence intensity (a.u.)
7,AGGGCTATCTGCTATCTCATCTTGTATGACAAAGATTGATCGGAGTCACCTAGTGCAG,65500 fluorescence intensity (a.u.)
8,AAGGTAGGTTGTAGAACTGATGATCTGTCAATGGTGAAATCGGAGTCACCTAGTGCAG,4940 fluorescence intensity (a.u.)
9,AGATCGACACGTTAGTCTACACACCTATGCGTGCCTATGCCGGAGTCACCTAGTGCAG,3580 fluorescence intensity (a.u.)
10,GTATCAAAACATATTCAATCATAGATTTAATGAAAACTAACGGAGTCACCTAGTGCAG,3360 fluorescence intensity (a.u.)
11,CTCAAAGCATTATAAAACTTGCTGGCTTTGTCCCCTTCATCGGAGTCACCTAGTGCAG,3250 fluorescence intensity (a.u.)
12,TCGGCCAATGCGGAGCCGTCAGCTCTCCGCTGCTCGGCTACGGAGTCACCTAGTGCAG,44400 fluorescence intensity (a.u.)
13,AAACTTCTCTTCAGATAAAGATTTACTACCGTGTCAAATTCGGAGTCACCTAGTGCAG,3800 fluorescence intensity (a.u.)
14,GTATCCATATATCCGATATGACACGCCAAAACTTTACACCCGGAGTCACCTAGTGCAG,4870 fluorescence intensity (a.u.)
15,TGGATTACTCATAATGATTATGTCATATAGGTGATGTTGCCGGAGTCACCTAGTGCAG,3440 fluorescence intensity (a.u.)
16,TTCCCCTTCCGCGACTGCGAGCTTCTCCGCCGCCGCCGCCCGGAGTCACCTAGTGCAG,3160 fluorescence intensity (a.u.)
17,GGTGTGTATTGACGCACCACGTATGTCTATCTTCTTTCGTCGGAGTCACCTAGTGCAG,3820 fluorescence intensity (a.u.)
18,CTATGCCTTGTCAACATTCAACCCCTCCAATAGACTTTGTCGGAGTCACCTAGTGCAG,3210 fluorescence intensity (a.u.)
19,ATCCGGTTTTATCCGACGTGGCGGCTGAGTCGGCGCGGGACGGAGTCACCTAGTGCAG,30700 fluorescence intensity (a.u.)
20,ATGCCACATAAACCCTACGTCAATGCCACGTGGGACAAAGCGGAGTCACCTAGTGCAG,22600 fluorescence intensity (a.u.)
21,ACTACACCGTCGCAGCGCACCCACGTGACACGCAGCCACACGGAGTCACCTAGTGCAG,4730 fluorescence intensity (a.u.)

row,Sequence,binding signal
1,ACATAATTGTATTATGCAGAACCAAAGCAGGCCACGTGAGCGGAGTCACCTAGTGCAG,5470 fluorescence intensity (a.u.)
2,CAGGCTACAGGGCATTTGTGTCATTTTGCAAGAAGGCATACGGAGTCACCTAGTGCAG,3380 fluorescence intensity (a.u.)
3,CCCCGCTTCGCCGCCGGCCGCCTCTCTCTTCTCAAGAGTCCGGAGTCACCTAGTGCAG,3340 fluorescence intensity (a.u.)
4,CTCTTCATTTGTTAATTTAATTTGATTAATTCAGTGCTTCCGGAGTCACCTAGTGCAG,64900 fluorescence intensity (a.u.)
5,GTACGCGAGCATCCCGGCGTTGTCGAGGCGCTCCAGGACGCGGAGTCACCTAGTGCAG,40200 fluorescence intensity (a.u.)
6,CCGTCTTCTTCCTCCACGTTCCTATCCATGGCGCCAGTTCCGGAGTCACCTAGTGCAG,41400 fluorescence intensity (a.u.)
7,AGCCGCGGTCACGCACGCCACGCGTTCGATCGATCGATCACGGAGTCACCTAGTGCAG,4120 fluorescence intensity (a.u.)
8,GGCTTAAAAGATTCGTTTCATAATTTACACGCAAACTGTACGGAGTCACCTAGTGCAG,3890 fluorescence intensity (a.u.)
9,CGTCTCATTCTCTCTCCACATTTCCTTTTGATCCCTTCTCCGGAGTCACCTAGTGCAG,24300 fluorescence intensity (a.u.)
10,TGCTGCTCTTGACACCACGTCGTTGCTGCCCTGCTTCCACCGGAGTCACCTAGTGCAG,3810 fluorescence intensity (a.u.)
11,TCAGCGGCAGCCCACCCGACTGGGCCGGTCATCGGCGCCACGGAGTCACCTAGTGCAG,3470 fluorescence intensity (a.u.)
12,CGCACTTCCGTCGCCTCCCCGCATCGCGTCGTACAACGGGCGGAGTCACCTAGTGCAG,18300 fluorescence intensity (a.u.)
13,GTGGTACACGCATGCTGACTAATTAAGACCGACAGAATCCCGGAGTCACCTAGTGCAG,3390 fluorescence intensity (a.u.)
14,GACTTGCGGCCACGGAGTCAGGGCCGTGCACGTGGAGGTACGGAGTCACCTAGTGCAG,4910 fluorescence intensity (a.u.)
15,AAAACGACCGGTTTTGACGTAAATCCACAAGGCGTTATGACGGAGTCACCTAGTGCAG,58400 fluorescence intensity (a.u.)
16,ACGCAGCGGGCCAACTCCAACTCATCCCCAGCCTCCACCACGGAGTCACCTAGTGCAG,4360 fluorescence intensity (a.u.)
17,CATTATCTAAGTTTCTTTACGTCATTATCTTCGTTTAATTCGGAGTCACCTAGTGCAG,3230 fluorescence intensity (a.u.)
18,TAGGCAAATTACATGGCATGTGCCACGTCGTTGTTGCACCCGGAGTCACCTAGTGCAG,16500 fluorescence intensity (a.u.)
19,ACCTACTAATAACTAGTTAATTGTCTATTGTGCCCCTAGTCGGAGTCACCTAGTGCAG,13700 fluorescence intensity (a.u.)
20,CACGAGCTGGTGGGCATCGAGGACTCCACACACGCGCATCCGGAGTCACCTAGTGCAG,42800 fluorescence intensity (a.u.)
21,AAGAAGTACGTCATATATTCAGTTTTATGTATTATTTTATCGGAGTCACCTAGTGCAG,3310 fluorescence intensity (a.u.)
